Sampled rows, rich in hits. Any-hit rate of the full collection: about 1.2%.
RGS4-Gao reg – human RGS4-Galphao interaction regulation | P09471 | Multiplexed bead flow cytometry, RGS4-Galphao binding; actives lie on both sides | binding response (% of control), % at 10 µM | 220,000 compounds, 0.33% hits | AID 1415; in the data active means binding response below about 49% or above about 150%; inactive means in between;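 further: fluorescent Galphao activated with aluminum fluoride binding bead-coupled RGS4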
Target sequence (P09471 whole entry, looked up): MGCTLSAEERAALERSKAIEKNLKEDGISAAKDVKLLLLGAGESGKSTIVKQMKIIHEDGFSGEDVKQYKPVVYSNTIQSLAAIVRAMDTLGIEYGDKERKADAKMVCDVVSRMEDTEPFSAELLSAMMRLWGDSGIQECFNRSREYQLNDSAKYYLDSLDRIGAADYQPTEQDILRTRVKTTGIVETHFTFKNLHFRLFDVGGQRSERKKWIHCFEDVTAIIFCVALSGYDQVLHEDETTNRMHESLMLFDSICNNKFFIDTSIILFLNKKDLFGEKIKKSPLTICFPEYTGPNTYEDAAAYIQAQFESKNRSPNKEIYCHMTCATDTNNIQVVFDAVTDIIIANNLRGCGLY
RGS7-Gao – regulators of human RGS7-Galphao interaction. P09471. Multiplexed bead flow cytometry, RGS7-Galphao binding; actives lie on both sides. binding response (% of control), % at 10 µM. 220,000 compounds, 0.35% hits. AID 1439; in the data active means binding response below about 49% or above about 150%; inconclusive means no clear call, values can overlap the other calls; inactive means in between;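 further: fluorescent Galphao held in activated GDP-AlF4 state binding bead-coupled RGS7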
RGS16-Gao HTS – modulates binding between human RGS16 and Galphao. O15492+P09471. binding response (% of control), % at 10 µM. bead-based flow cytometry RGS16-Galphao binding, fluorescence; actives lie on both sides. 220,000 compounds, 0.38% hits;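 further: Galphao activated by GDP with aluminum fluoride before binding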
GSH fluor – GSH bead compound fluorescence profile; AID 1776; GSH beads flow cytometry, compound fluorescence 488/530 nm; stronger effect = higher value; 190,000 compounds, 0.25% hits; fluorescence (KMESF) at 10 µM; in the data active means fluorescence above about 89;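 further: glutathione beads carrying GST-tagged Bcl family fusion proteins plus one bare bead set; values are compound well signal with DMSO vehicle wells as background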
RGS8-Gao reg – regulators of human RGS8-Galphao interaction; multiplexed bead flow cytometry, RGS8-Galphao binding; actives lie on both sides; response (percent of control binding), % at 10 µM; 220,000 compounds, 0.34% hits; AID 1423; in the data active means response below about 60% or above about 140%; inactive means in between;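 further: Galphao activated as the GDP aluminium fluoride complex binding bead-coupled RGS8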
Avidin bead fluor – avidin bead compound fluorescence profile; Avidin beads, compound fluorescence 488/530 nm, flow cytometry; stronger effect = higher value; fluorescence (KMESF) at 10 µM; 220,000 compounds, 0.38% hits; in the data active means fluorescence above about 47
RGS-Gao – regulators of human RGS4-Galphao interaction; shares compounds with RGS16-Gao HTS; multiplexed bead flow cytometry, RGS–Galpha-o binding; RGS4–Galpha-o binding response, % at 10 µM; 1,600 compounds, 99% hits; AID 1504;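 further: fluorescently labeled Galpha-o bound to GDP with aluminium fluoride binding biotinylated RGS beads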
Avidin counter – counter-screen: compounds disrupting biotin binding to avidin beads. streptavidin beads, fluorescein-biotin binding, flow cytometry. inhibition, % at 10 µM. shares compounds with RGS16-Gao HTS. 1,700 tested, under 10 active;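 active means inhibition above 50%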;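 further: median green fluorescence of gated singlet beads compared with DMSO control wells; 0% = DMSO wells and 100% = complete loss of bead fluorescence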
RGS8-Gao single – RGS8-Galphao interaction regulation, single point confirmation | shares compounds with RGS16-Gao HTS | bead-based flow cytometry RGS8-Galphao binding, fluorescence; actives lie on both sides | binding response (% of control), % at 10 µM | 1,700 compounds, 3% hits; in the data active means binding response below about 72% or above about 130%; inactive means in between;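 further: Galphao activated as GDP AlF4 complex before binding bead RGS8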
RGS7-Gao confirm – confirmation of regulators of human RGS7-Galphao interaction | shares compounds with RGS16-Gao HTS | bead-based flow cytometry RGS7-Galphao binding; actives lie on both sides | response (percent of control binding), % at 10 µM | 1,700 compounds, 7.8% hits | AID 1837; in the data active means response below about 75% or above about 130%; inactive means in between;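 further: fluorescent Galphao activated with GDP and aluminum fluoride binding bead-coupled RGS7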
RGS16-Gao single – RGS16-Galphao interaction regulation, single point confirmation | shares compounds with RGS16-Gao HTS | bead-based flow cytometry, RGS16-Galphao binding; actives lie on both sides | response (% of control binding), % at 10 µM | 1,700 compounds, 4% hits | AID 1838; in the data active means response below about 74% or above about 130%; inactive means in between;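 further: Galphao activated as the GDP aluminium fluoride complex binding bead-coupled RGS16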
RGS4-Gao confirm – confirmation of regulators of human RGS4-Galphao interaction; shares compounds with RGS16-Gao HTS; 1,700 compounds, 4% hits; RGS4-Galphao binding, multiplexed bead flow cytometry; actives lie on both sides; binding response (% of control), % at 10 µM; in the data active means binding response below about 74% or above about 130%; inactive means in between
RGS19-Gao single – RGS19-Galphao interaction regulation, single point confirmation. shares compounds with RGS16-Gao HTS. bead-based flow cytometry RGS19-Galphao binding; actives lie on both sides. response (percent of control binding), % at 10 µM. 1,700 compounds, 5% hits; in the data active means response below about 50% or above about 160%; inactive means in between;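 further: 100% = no compound control and 0% = blank background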
Target sequence (P09471 whole entry, looked up): as above
Target sequence (P49795 whole entry, looked up): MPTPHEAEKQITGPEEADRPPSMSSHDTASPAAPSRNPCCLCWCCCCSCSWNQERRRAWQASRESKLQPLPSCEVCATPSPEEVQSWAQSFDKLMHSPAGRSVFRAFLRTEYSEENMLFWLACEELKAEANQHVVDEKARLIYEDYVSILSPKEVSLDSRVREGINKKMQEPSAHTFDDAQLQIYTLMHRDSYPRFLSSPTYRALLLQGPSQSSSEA
Starred values were filed as active, the others as inactive; ? = inconclusive; nt = no result shown; [ ] = another dose, or the depositor's remark. Unless noted, how the calls were made is not given here.

SMILES	RGS4-Gao reg	RGS7-Gao	RGS16-Gao HTS	GSH fluor	RGS8-Gao reg	Avidin bead fluor	Avidin counter	RGS8-Gao single	RGS7-Gao confirm	RGS16-Gao single	RGS4-Gao confirm	RGS19-Gao single	others
CC1(C)CC(=O)C2=C(C1)Nc1ccccc1NC2c1cccnc1 (configuration not stated)	115	115	198	13	133	20	nt	nt	nt	nt	nt	nt
CCOC(=O)Cc1csc(NC(=O)CSc2nnc(-c3ccc(C)cc3)o2)n1	96	98	104	36	99	7	nt	nt	nt	nt	nt	nt
CN(C)C(=S)Nc1ccc2c(c1)OCO2	97	95	95	10	94	9	nt	nt	nt	nt	nt	nt
Cc1cc(Cl)ccc1N=c1ssnc1Cl	83	107	19*	7	77	8	-1	87	93	78	97	55	RGS-Gao=83*
CCOC(=O)c1cccnc1NC(=O)c1ccccc1	95	96	95	10	99	5	nt	nt	nt	nt	nt	nt
Cc1nnc(N/N=C/c2ccco2)n1N	105	101	105	14	104	13	nt	nt	nt	nt	nt	nt
Nc1[nH]nc2nc(N3CCCC3)nc(-c3ccccc3)c12	98	96	102	33	100	3	nt	nt	nt	nt	nt	nt
O=C(CN1C(=O)C2CCCCC2C1=O)OCC(=O)c1ccc(Cl)s1 (configuration not stated)	109	108	117	14	109	22	nt	nt	nt	nt	nt	nt
CC(C)CC1(C)NC(=O)N(CC(=O)Nc2cccc(S(=O)(=O)N(C)c3ccccc3)c2)C1=O (configuration not stated)	98	98	102	14	100	10	nt	nt	nt	nt	nt	nt
COCCCNC(=O)Cn1cc2c(n1)CCCCC2	98	101	104	16	99	5	nt	nt	nt	nt	nt	nt
O=C1N/C(=N\N=C\c2cccs2)SC1Cc1ccc(Cl)c(Cl)c1 (configuration not stated)	99	87	97	22	99	6	nt	nt	nt	nt	nt	nt
O=c1[nH]c2cc3c(cc2cc1CN(CC1CCCO1)S(=O)(=O)c1ccc(Cl)cc1)OCCO3 (configuration not stated)	110	110	403	17	147*[activator]	3	1	100	107	103	106	103	RGS-Gao=110*
COc1cccc(NC(=O)CSc2nnc(CN3CCOCC3)n2C)c1	31*	22*	6.3*	19	17*	-1	1	103	102	103	102	100
COc1ccc(-n2ncc3c(=O)n(CC(=O)Nc4ccc(S(=O)(=O)N5CCOCC5)cc4)cnc32)cc1	99	97	97	11	99	3	nt	nt	nt	nt	nt	nt
COC(=O)CCCNC(=O)c1ccccn1	120	231*[activator]	113	7	93	229*	4	94	86	90	88	126	RGS-Gao=120*
COc1ccc(/C=N/n2cnn(Cc3ccccc3Cl)c2=S)cc1	23*	?	12*	10	15*	0	-2	102	107	101	103	98
Cc1ccc(NC(=O)CCC(=O)NNC(=O)NC2CCCCC2)c(C)c1	96	90	96	11	100	9	nt	nt	nt	nt	nt	nt
O=S(=O)(NCCOc1ccccc1)c1ccc2ccccc2c1	90	89	-1.5*	12	86	5	nt	nt	nt	nt	nt	nt	RGS-Gao=90*
Cc1ccccc1NC(=O)CN1C(=O)NC2(CCCCC2)C1=O	nt	nt	nt	42	nt	nt	0	95	98	94	94	90
CC(C)=C(NC(=O)c1ccccc1)C(=O)NCc1ccccc1	102	108	104	22	102	6	nt	nt	nt	nt	nt	nt
Cc1c(C(=O)C(=O)N2c3ccccc3CC2C)c2ccccc2n1C (configuration not stated)	103	97	106	21	104	10	nt	nt	nt	nt	nt	nt
O=C1CC(c2ccc(S(=O)(=O)NCCOc3ccccc3)cc2)CN1 (configuration not stated)	nt	nt	nt	33	nt	nt	2	101	97	100	97	103
Cc1cccc(NCc2cc(Cl)cc(Cl)c2O)n1	274*[activator]	278*[activator]	323*[activator]	17	102	175*	0	108	86	111	95	70
CCOC(=O)c1sc2nc(CSc3ccccc3)nc(NCCN(C)C)c2c1C	103	103	99	12	101	10	nt	nt	nt	nt	nt	nt
COCC1CCCCN1Cc1cn(-c2ccccc2)nc1-c1ccc2c(c1)OCO2 (configuration not stated)	116	182*[activator]	113	11	104	69*	0	100	95	97	98	76	RGS-Gao=116*
SMILES	RGS4-Gao reg	RGS7-Gao	RGS16-Gao HTS	GSH fluor	RGS8-Gao reg	Avidin bead fluor	Avidin counter	RGS8-Gao single	RGS7-Gao confirm	RGS16-Gao single	RGS4-Gao confirm	RGS19-Gao single	others
CCOC(=O)C1CCN(C(=O)c2ccc(N(C)S(=O)(=O)c3ccc(OC)cc3)cc2)CC1	101	96	102	10	100	3	nt	nt	nt	nt	nt	nt
CC1CCCC(C)N1CC(O)COc1c(F)cc(Br)cc1F (configuration not stated)	101	?	103	15	101	9	nt	nt	nt	nt	nt	nt
CC(=O)NC1C2CN3CCN(C2)CC1(Cc1ccccc1)C3 (configuration not stated)	98	100	101	22	102	11	nt	nt	nt	nt	nt	nt
C(=N\Nc1ccc2ccccc2n1)/c1ccc2c(c1)OCCO2	111	111	249	13	140*[activator]	10	0	101	102	101	99	104	RGS-Gao=111*
CCOC(=O)c1ccc(NC(=O)CSc2nnc(Cn3c(=O)sc4ccccc43)n2C)cc1	109	173*[activator]	101	26	94	89*	-2	99	101	101	99	88	RGS-Gao=109*
Cc1c(Cl)cccc1NC(=S)N1CCN(Cc2ccccc2)CC1	107	110	226	17	126	29	2	102	106	101	101	93
